GLP1R inv ag – qHTS of GLP-1 Receptor Inverse Agonists (Inhibition Mode). 1.6% of 410,000 active. Glucagon-like peptide 1 receptor (Homo sapiens), P43220. Potency, µM (top dose mostly 38.3 µM), inactives show top-dose activity change, negative = inhibition, hits mostly inhibitors. HEK293 GLP-1R CRE-luciferase, luminescence, 24 h; GLP-1R form is constitutively active. AID 624417, 2012; also: % is scaled to controls: 0 for no effect and ±100 for the full control effect; nearly all actives have a fitted effect of over 55% in size
Target sequence (P43220 whole entry, looked up): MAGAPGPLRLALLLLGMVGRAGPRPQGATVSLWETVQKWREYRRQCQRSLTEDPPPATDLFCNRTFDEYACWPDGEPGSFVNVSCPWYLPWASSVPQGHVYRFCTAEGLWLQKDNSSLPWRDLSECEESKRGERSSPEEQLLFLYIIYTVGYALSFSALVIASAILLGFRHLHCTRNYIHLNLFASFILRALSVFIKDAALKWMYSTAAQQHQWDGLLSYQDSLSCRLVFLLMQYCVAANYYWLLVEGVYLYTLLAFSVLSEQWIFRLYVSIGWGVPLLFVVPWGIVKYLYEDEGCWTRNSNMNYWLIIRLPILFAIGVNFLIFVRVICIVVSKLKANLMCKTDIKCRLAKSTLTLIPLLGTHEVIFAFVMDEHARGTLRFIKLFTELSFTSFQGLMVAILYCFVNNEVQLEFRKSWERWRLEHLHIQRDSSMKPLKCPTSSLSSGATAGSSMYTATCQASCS
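Constitutively active GLP-1R drives a cAMP-responsive luciferase in stably transfected HEK293 cells; test compounds are added after overnight (12 h) attachment and left 24 hr, and signal loss in luminescence marks inhibition.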
GLP1R ag – qHTS of GLP-1 Receptor Agonists; Glucagon-like peptide 1 receptor (Homo sapiens), P43220; HEK293 GLP-1R CRE-luciferase, luminescence, 4-6 h; cells express a hypersensitive GLP-1R form; Potency, µM (highest dose often 45.6 µM), for inactives: at the highest dose activation, actives largely listed as activators; 0.007% of 380,000 active; AID 624172, 2012; also: % of control where 0% means no effect
GLP1R cytotox – qHTS of GLP-1 Receptor Inverse Agonists: Cytotox Screen; HEK293 cAMP-luciferase reporter cells, luminescence, 24 h; Potency, µM (highest dose often 38.3 µM), without a hit: top-dose activity change, negative = inhibition, most hits filed as inhibitors; 0.13% of 410,000 active;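 also: loss of luciferase light is scored as toxicity; % is scaled to controls: 0 for no effect and ±100 for the full control effect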
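A 23 nL compound transfer followed 12 hours of cell culture at 37 deg C; exposure then lasted 24 hr. Luciferase assay detection reagent was dispensed and plates read for luminescence after a 12 min room-temperature wait.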
PTHR1 agonist – qHTS for PTHR1 Agonists: Primary Screen; Parathyroid hormone/parathyroid hormone-related peptide receptor (Homo sapiens), Q03431; HEK293 GP2 PTHR1 cells, GloSensor cAMP luminescence, 1 h; Potency, µM (top dose mostly 115 µM), inactives show at the top dose activation, actives largely listed as activators; 0.075% of 410,000 active; AID 743266, 2014; also: nearly all actives have a fitted effect of over 55% in size
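HEK-293-derived GP2 cells expressing PTHR1 and a GloSensor cAMP reporter, 3,000/well, plated overnight, given luciferin plus IBMX (each 0.5 mM as added) for 1 h at 37 °C, then compound for 1 h at 37 °C. Luminescence was read after 15 min at room temperature.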
* hit, by the source's call; [ ] = dose if it differs, or a comment. Rows were chosen to be rich in hits. Some 1.7% of all compounds tested hit in one or more screens of this group. Calls follow the shape of the dose curve; as a rule, active = well fitted curve in the direction sought with a large enough effect; inconclusive = small, poorly fitted or top-dose-only effect, or another doubt; inactive = no such curve, though single readings can be large; an effect the other way counts as inactive or inconclusive. Potency is read from the fitted curve at half-maximal effect.

What do the screens show for `Cc1ccc(NC(=S)N=Nc2c(O)n(C)c3ccc(S(=O)(=O)N4CCOCC4)cc23)cc1`?
GLP1R inv ag: -6.6%; GLP1R ag: 8.8%; GLP1R cytotox: 0.631µM*; PTHR1 agonist: -11.8%

What do the screens show for `CCc1ccccc1OCC(=O)Nc1ccc(S(=O)(=O)Nc2nc(C)cc(C)n2)cc1`?
GLP1R inv ag: 10.6%; GLP1R cytotox: 1.0%; PTHR1 agonist: -13.8%

How did CN(C)CCCN(C(=O)c1ccc2ccccc2c1)c1nc2cc3c(cc2s1)OCO3 do in these assays?
GLP1R inv ag: inconclusive; GLP1R ag: -0.7%; GLP1R cytotox: inconclusive; PTHR1 agonist: inactive

What do the screens show for `COc1ccc(C(C(=O)NC(C)(C)C)n2c(-c3ccc(-c4ccccc4)cc3)nc3ccccc32)cc1` (configuration not stated)?
GLP1R inv ag: 18.6%; GLP1R cytotox: -2.5%; PTHR1 agonist: 1.2%

How did CN1/C(=C\C(=S)Nc2ccccc2)C(C)(C)c2ccccc21 do in these assays?
GLP1R inv ag: 11.2µM*; GLP1R ag: 11.5%; GLP1R cytotox: inconclusive; PTHR1 agonist: -23.9%

Results for COc1ccc(-n2c(C)cc(/C=C3\C(=N)N4N=C(CC(=O)N5CCOCC5)SC4=NC3=O)c2C)cc1 ?
GLP1R inv ag: -4.8%; GLP1R ag: -1.0%; GLP1R cytotox: -12.4%; PTHR1 agonist: -16.9%

What do the screens show for `CCOC(=O)/C(=N/Nc1ccc(Br)cc1)N1CC(C)OC(C)C1` (configuration not stated)?
GLP1R inv ag: 2.51µM*; GLP1R ag: 13.9%; GLP1R cytotox: -3.2%; PTHR1 agonist: -11.6%

How did O=C1NC(=O)C2C3C=CC(C3)C12 (configuration not stated) do in these assays?
GLP1R ag: -1.1%

What do the screens show for `CCC(C(=O)Nc1ccccc1F)n1nc(C)c2c(C)n(-c3ccccc3)nc2c1=O` (configuration not stated)?
GLP1R inv ag: inconclusive; GLP1R ag: 4.6%; GLP1R cytotox: -20.3%; PTHR1 agonist: inactive

What do the screens show for `Cc1cnc(CNC(=O)c2ccc3sc([C@H]4C[C@H](O)[C@@H](CO)O4)nc3c2)cn1`?
GLP1R inv ag: 31.0%; GLP1R ag: -0.4%; GLP1R cytotox: 0.1%; PTHR1 agonist: -17.3%

How did CCOC(=O)CNC(=O)c1ccc(C)cc1 do in these assays?
GLP1R inv ag: 3.2%; GLP1R ag: 8.4%; GLP1R cytotox: -2.8%; PTHR1 agonist: -5.6%

Results for O=C(Nc1cccc(F)c1)c1cccnc1NCCc1ccccc1 ?
GLP1R inv ag: 10µM*; GLP1R ag: 17.1%; GLP1R cytotox: -3.6%; PTHR1 agonist: -1.9%

What do the screens show for `Cc1oc(-c2ccc(Cl)cc2)nc1CSCC(=O)NC1CCN(Cc2ccccc2)CC1`?
GLP1R inv ag: inconclusive; GLP1R ag: 2.0%; GLP1R cytotox: -7.5%; PTHR1 agonist: -83.5%

How did O=C(Cn1cc(/C=C\[N+](=O)[O-])c2ccccc21)Nc1ccccc1 do in these assays?
GLP1R inv ag: 7.08µM*; GLP1R ag: -4.4%; GLP1R cytotox: inconclusive; PTHR1 agonist: -28.4%

Results for COc1cc(/C=N/Nc2nc(Nc3ccccc3)nc(-n3nc(C)cc3C)n2)cc(OC)c1OC ?
GLP1R inv ag: inconclusive; GLP1R ag: 18.3%; GLP1R cytotox: inconclusive; PTHR1 agonist: -20.5%

Results for O=C1Oc2ccccc2C(=O)/C1=C\N1CCN(c2ccccc2)CC1 ?
GLP1R inv ag: -13.2%; GLP1R ag: 0.3%; GLP1R cytotox: 21.6%; PTHR1 agonist: inactive

Results for CC(NCC(=O)Nc1cc(S(=O)(=O)N2CCOCC2)ccc1Cl)c1ccc(Cl)cc1Cl (configuration not stated) ?
GLP1R inv ag: 5.62µM*; GLP1R ag: 0.3%; GLP1R cytotox: -16.1%; PTHR1 agonist: -32.3%

What do the screens show for `Cc1ccc(NS(=O)(=O)c2ccc(OCC(=O)Nc3cccc([N+](=O)[O-])c3)c(C)c2)cc1`?
GLP1R inv ag: 10µM*; GLP1R ag: -0.9%; GLP1R cytotox: -23.1%; PTHR1 agonist: -22.7%

Results for O=C(OCCOc1ccc(Cl)cc1)c1cc(S(=O)(=O)N2CCCCC2)ccc1N1CCOCC1 ?
GLP1R inv ag: 10µM*; GLP1R ag: 16.7%; GLP1R cytotox: -3.7%; PTHR1 agonist: -31.5%

Results for COc1ccc(CNC(=O)C2CCN(C(=O)c3csc(Nc4ccc(C)cc4)n3)CC2)cc1 ?
GLP1R inv ag: 7.94µM*; GLP1R ag: 15.4%; GLP1R cytotox: -6.3%; PTHR1 agonist: -81.1%

What do the screens show for `COc1ccc(-n2c(C)cc(C(=O)CN3C(=O)NC4(CCCc5sccc54)C3=O)c2C)cc1` (configuration not stated)?
GLP1R inv ag: 12.6µM*; GLP1R ag: 3.6%; GLP1R cytotox: -7.7%; PTHR1 agonist: -28.3%

How did CC1CCCCN1C(=O)c1ccc2c(c1)N(Cc1ccc(F)cc1)C(=O)c1ccccc1S2(=O)=O (configuration not stated) do in these assays?
GLP1R inv ag: 0.9%; GLP1R ag: 0.0%; GLP1R cytotox: 4.7%; PTHR1 agonist: -9.9%

How did COc1ccc(/C(C)=N/NC(=S)NCc2ccco2)cc1 do in these assays?
GLP1R inv ag: 11.2µM*; GLP1R ag: 23.4%; GLP1R cytotox: inconclusive; PTHR1 agonist: -8.5%

Results for CCCCN1C(=S)NC[C@@H]1Cc1cccc2ccccc12 ?
GLP1R inv ag: inconclusive; GLP1R ag: 14.2%; GLP1R cytotox: inconclusive; PTHR1 agonist: -65.9%

How did CN(C)CCN1C(=O)c2cccc3cc([N+](=O)[O-])cc(c23)C1=O do in these assays?
GLP1R inv ag: 1.78µM*; GLP1R ag: -18.9%; GLP1R cytotox: inconclusive; PTHR1 agonist: inactive

What do the screens show for `COCCN1CCC(CNCc2cn(-c3cc(C)ccc3C)nc2-c2ccccc2)C1` (configuration not stated)?
GLP1R inv ag: 2.82µM*; GLP1R ag: -0.7%; GLP1R cytotox: inconclusive; PTHR1 agonist: -19.2%

How did CCc1ccc(NC(=O)CN2C(=O)C(c3ccc(C)cc3)=NC23CCCCC3)cc1 do in these assays?
GLP1R inv ag: 11.2µM*; GLP1R cytotox: 0.5%; PTHR1 agonist: -8.9%

Results for Cc1cc(C(=O)N/N=C/C=C/c2ccc([N+](=O)[O-])cc2)n[nH]1 ?
GLP1R inv ag: -18.5%; GLP1R ag: 11.9%; GLP1R cytotox: -18.5%; PTHR1 agonist: -7.2%

How did CNc1ccccc1C(C)(C)c1cc(-c2cc(C)cc(C)c2)no1 do in these assays?
GLP1R inv ag: inconclusive; GLP1R ag: 0.2%; GLP1R cytotox: 12.0%; PTHR1 agonist: inactive

What do the screens show for `O=C(NC1CCCc2c1cnn2-c1ccccc1F)c1ccccc1N1CCOCC1` (configuration not stated)?
GLP1R inv ag: 7.94µM*; GLP1R ag: 4.4%; GLP1R cytotox: 0.1%; PTHR1 agonist: -42.2%

Bioassay records from PubChem BioAssay.
